# Source: PubChem (NMMLSC)
# RGS4-Gao reg = modulators of RGS4 binding to Galphao, primary screen, biochemical, multiplexed bead flow cytometry. Guanine nucleotide-binding protein G(o) subunit alpha (Homo sapiens), P09471. actives lie on both sides. binding response (% of control), % at 10 µM. actives 0.33% (n = 220,000). AID 1415, 2008; in the data active = binding response below about 49% or above about 150%; inactive = in between;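 note: fluorescent Galphao activated with aluminum fluoride binding bead-coupled RGS4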
# Target sequence (P09471 whole entry, looked up): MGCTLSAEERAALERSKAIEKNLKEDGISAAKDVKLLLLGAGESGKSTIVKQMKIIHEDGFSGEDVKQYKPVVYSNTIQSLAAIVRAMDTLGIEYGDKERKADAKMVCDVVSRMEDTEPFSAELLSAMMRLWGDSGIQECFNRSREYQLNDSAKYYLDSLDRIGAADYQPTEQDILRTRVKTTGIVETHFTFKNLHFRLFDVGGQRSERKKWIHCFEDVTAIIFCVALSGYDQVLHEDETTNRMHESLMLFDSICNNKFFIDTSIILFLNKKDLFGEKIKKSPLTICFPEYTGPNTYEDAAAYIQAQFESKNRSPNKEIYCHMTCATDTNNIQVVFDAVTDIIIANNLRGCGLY
# RGS16-Gao HTS = modulators of RGS16 binding to Galphao, primary screen, biochemical, human proteins, multiplexed bead flow cytometry; bead-based flow cytometry RGS16-Galphao binding, fluorescence; actives lie on both sides; binding response (% of control), % at 10 µM; actives 0.38% (n = 220,000);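 note: Galphao activated by GDP with aluminum fluoride before binding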
# Target sequence (O15492 whole entry, looked up): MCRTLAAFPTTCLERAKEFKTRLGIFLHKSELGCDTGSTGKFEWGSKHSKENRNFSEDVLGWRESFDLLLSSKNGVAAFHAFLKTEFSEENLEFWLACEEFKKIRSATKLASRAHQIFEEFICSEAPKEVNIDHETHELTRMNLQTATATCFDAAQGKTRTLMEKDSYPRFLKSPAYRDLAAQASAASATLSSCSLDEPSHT
# Target sequence (P09471 whole entry, looked up): as the sequence (P09471 whole entry, looked up) above
# Avidin bead fluor = green autofluorescence of compounds with avidin beads – biophysical, 488/530 nm, flow cytometry, artefact control, profiling panel; compound fluorescence 488/530 nm; active compounds read high; fluorescence (KMESF) at 10 µM; actives 0.38% (n = 220,000); in the data active = fluorescence above about 47
# RGS8-Gao reg = RGS8-Galphao binding modulators, primary screen, biochemical, multiplexed bead flow cytometry. Guanine nucleotide-binding protein G(o) subunit alpha (Homo sapiens), P09471. actives lie on both sides. response (percent of control binding), % at 10 µM. actives 0.34% (n = 220,000); in the data active = response below about 60% or above about 140%; inactive = in between;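 note: Galphao activated as the GDP aluminium fluoride complex binding bead-coupled RGS8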
# RGS7-Gao reg = RGS7-Galphao binding modulators, primary screen, biochemical, multiplexed bead flow cytometry; actives 0.35% (n = 220,000); binding response (% of control), % at 10 µM; AID 1439, 2008; actives lie on both sides; in the data active = binding response below about 49% or above about 150%; inconclusive = no clear call, values can overlap the other calls; inactive = in between;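 note: fluorescent Galphao held in activated GDP-AlF4 state binding bead-coupled RGS7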
# GSH fluor = compound fluorescence on glutathione beads, profiling panel, artefact control, biophysical, 488/530 nm, flow cytometry; GSH beads flow cytometry, compound fluorescence 488/530 nm; active compounds read high; fluorescence (KMESF) at 10 µM; actives 0.25% (n = 190,000); AID 1776, 2009; in the data active = fluorescence above about 89;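 note: glutathione beads carrying GST-tagged Bcl family fusion proteins plus one bare bead set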
# RGS4-Gao HTS = modulators of RGS–Galpha-o binding, primary screen, biochemical, multiplexed beads, flow cytometry, RGS4/7/8/16/19; shares compounds with RGS16-Gao HTS; multiplexed bead flow cytometry; RGS4–Galpha-o binding response, % at 10 µM; actives 99% (n = 1,600);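 note: fluorescently labeled Galpha-o bound to GDP with aluminium fluoride binding biotinylated RGS beads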
# Biotin-avidin = disruption of biotin probe capture by avidin, counter-screen for RGS protein interaction modulators, biochemical, flow cytometry, bead-based; shares compounds with RGS16-Gao HTS; streptavidin beads, fluorescein-biotin binding; inhibition, % at 10 µM; 1,700 tested, under 10 active;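 active = inhibition above 50%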;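 note: median green fluorescence of gated singlet beads compared with DMSO control wells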
# RGS8-Gao single = RGS8-Galphao binding modulators, confirmation, biochemical, multiplexed bead flow cytometry, single concentration; shares compounds with RGS16-Gao HTS; bead-based flow cytometry RGS8-Galphao binding, fluorescence; actives lie on both sides; binding response (% of control), % at 10 µM; actives 3% (n = 1,700); in the data active = binding response below about 72% or above about 130%; inactive = in between;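 note: Galphao activated as GDP AlF4 complex before binding bead RGS8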
# RGS7-Gao confirm = RGS7-Galphao binding modulators, confirmation, biochemical, multiplexed bead flow cytometry, single concentration; shares compounds with RGS16-Gao HTS; bead-based flow cytometry RGS7-Galphao binding; actives lie on both sides; response (percent of control binding), % at 10 µM; actives 7.8% (n = 1,700); AID 1837, 2009; in the data active = response below about 75% or above about 130%; inactive = in between;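 note: fluorescent Galphao activated with GDP and aluminum fluoride binding bead-coupled RGS7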
# RGS16-Gao conf = modulators of RGS16-Galphao protein binding, confirmation, biochemical, single concentration, multiplexed bead flow cytometry; shares compounds with RGS16-Gao HTS; actives 4% (n = 1,700); bead-based flow cytometry; actives lie on both sides; response (% of control binding), % at 10 µM; in the data active = response below about 74% or above about 130%; inactive = in between;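 note: Galphao activated as the GDP aluminium fluoride complex binding bead-coupled RGS16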
# RGS4-Gao confirm = modulators of RGS4-Galphao protein binding, confirmation, biochemical, single concentration, multiplexed bead flow cytometry | shares compounds with RGS16-Gao HTS | actives lie on both sides | binding response (% of control), % at 10 µM | actives 4% (n = 1,700) | AID 1840, 2009; in the data active = binding response below about 74% or above about 130%; inactive = in between
# RGS19-Gao conf = regulators of RGS19-Galphao binding, confirmation, biochemical, single point, multiplexed bead flow cytometry | shares compounds with RGS16-Gao HTS | bead-based flow cytometry RGS19-Galphao binding; actives lie on both sides | response (percent of control binding), % at 10 µM | actives 5% (n = 1,700) | AID 1841, 2009; in the data active = response below about 50% or above about 160%; inactive = in between
# A number is an active result; i = inactive; ? = inconclusive; nt = no result shown; [ ] = dose if it differs, or a comment. Sampled rows, rich in hits. Any-hit rate of the full collection: about 1.2%. Unless noted, the rule behind the calls is not given here.
SMILES,RGS4-Gao reg,RGS16-Gao HTS,Avidin bead fluor,RGS8-Gao reg,RGS7-Gao reg,GSH fluor,RGS4-Gao HTS,Biotin-avidin,RGS8-Gao single,RGS7-Gao confirm,RGS16-Gao conf,RGS4-Gao confirm,RGS19-Gao conf
Nc1n[nH]c(N)c1N=Nc1ccc(Cl)cc1Cl,i,i,i,i,46,i,53,i,i,i,i,i,i
CCOc1ccc(/C=C/C(=O)c2ccccc2)cc1,-8.9,-3.6,i,23,?,nt,nt,i,i,i,i,i,i
CN1CCN(C(CNS(=O)(=O)c2ccc(Cl)cc2)c2cccnc2)CC1 (stereo unspecified),i,i,130,i,157[activator],i,110,i,i,i,i,i,i
COc1cc(NC(=S)NC(=O)c2ccc(C(C)(C)C)cc2)ccc1NC(=O)c1cccs1,i,i,i,i,i,i,nt,nt,nt,nt,nt,nt,nt
CC1(C)Cc2ccccc2-c2nnc(-c3ccc4ccccc4n3)n21,i,19,i,i,i,i,78,i,i,i,i,i,i
Nc1ccc(NC(=O)c2ccco2)c(Cl)c1,i,i,i,i,i,i,nt,nt,nt,nt,nt,nt,nt
O=S(=O)(NCc1ccccc1)c1ccc2c(c1)OCCO2,nt,nt,nt,nt,nt,i,nt,i,i,i,i,i,i
N#CC(C#N)=C1C=C2C=C(N3CCCCC3)CCC2CC1 (stereo unspecified),161[activator],i,84,i,186[activator],99,nt,i,i,137[activator],i,i,190[activator]
c1ccc(Cn2cc(CNc3ccccc3)nn2)cc1,i,i,i,i,?,nt,nt,nt,nt,nt,nt,nt,nt
Cn1c(CSCc2ccc(Cl)cc2)nnc1SCC(=O)Nc1nc2ccccc2s1,nt,nt,nt,nt,nt,i,nt,i,i,i,i,i,i
Cc1ccc(C(=O)N2CCN(c3cnn(C)c(=O)c3Cl)CC2)cc1,i,i,i,i,i,i,nt,nt,nt,nt,nt,nt,nt
Cc1ccc2[nH]cc(CCNC(=O)Nc3ccccc3)c2c1,nt,nt,nt,nt,nt,i,nt,i,i,i,i,i,i
COCCCn1c(-c2ccc(Cl)cc2)n[nH]c1=S,nt,nt,nt,nt,nt,i,nt,i,i,i,i,i,i
CCCCn1nnc(NC(=O)c2cc3ccccc3o2)n1,i,i,i,148[activator],i,i,134,i,i,i,i,i,i
Cc1nnc(SCC(=O)NC(=O)NCc2ccco2)s1,i,i,i,i,?,i,nt,nt,nt,nt,nt,nt,nt
COc1ccc(/C=C\C(=O)NCc2ccc3c(c2)cc(C)n3C)cc1OC,i,22.9,i,i,i,i,79.4,nt,nt,nt,nt,nt,nt
CCCCn1c(-c2csc(C(C)C)c2)n[nH]c1=S,i,i,i,i,i,i,nt,i,i,i,i,i,i
CC1C(=O)CC(c2ccccc2)NC1c1ccccc1 (stereo unspecified),i,407[activator],i,i,i,i,117,i,i,i,i,i,i
CCN1C(=O)C(=O)N(CC(=O)Nc2ccccc2Oc2ccccc2)C1=O,i,i,i,i,i,i,nt,nt,nt,nt,nt,nt,nt
COc1ccc2c(CC(=O)OCC(=O)c3ccccc3OC)coc2c1,i,i,i,i,i,i,nt,nt,nt,nt,nt,nt,nt
CCCc1cc(=O)oc2c3c(c4c(c12)OC(C)(C)C=C4)OC(C)C(C)C3O (stereo unspecified),-6.7,-5.8,i,10,?,nt,nt,i,i,i,i,i,i
COCCNC(=O)Cn1nc(-c2ccccc2OC)ccc1=O,i,i,i,158.4[activator],i,i,132.9,i,i,i,i,i,i
Cc1cc(C)c(S(=O)(=O)N2CCOC2CNC(=O)C(=O)NCCCn2ccnc2)c(C)c1 (stereo unspecified),i,i,i,i,?,nt,nt,nt,nt,nt,nt,nt,nt
Cc1ccc(C)c(NC(=S)c2ccc3ccccc3n2)c1,18.8,2.2,i,15.1,8.0,i,nt,i,i,i,i,i,i
COc1cc(OC)nc(NC(=O)COC(=O)c2cccc(Cl)c2)n1,i,i,i,i,?,i,nt,nt,nt,nt,nt,nt,nt
SMILES,RGS4-Gao reg,RGS16-Gao HTS,Avidin bead fluor,RGS8-Gao reg,RGS7-Gao reg,GSH fluor,RGS4-Gao HTS,Biotin-avidin,RGS8-Gao single,RGS7-Gao confirm,RGS16-Gao conf,RGS4-Gao confirm,RGS19-Gao conf
O=C(CN1C(=O)NC2(CCCCCCC2)C1=O)N1CCN(C(=O)c2ccco2)CC1,i,199[activator],i,i,i,i,120,i,i,i,i,i,i
CC[n+]1c(/C=C/C=C/N(C(C)=O)c2ccccc2)sc2ccccc21,14,i,nt,i,i,i,nt,i,i,243[activator],153[activator],163[activator],278[activator]
CCOc1ccc(N2C(=O)Nc3ccccc3C2(O)C(=O)N2CCN(c3ccccn3)CC2)cc1 (stereo unspecified),i,i,i,i,?,i,nt,nt,nt,nt,nt,nt,nt
O=C(Nc1cccc(C(F)(F)F)c1)Oc1ccc(Cl)c2cccnc12,26.2,i,i,54.6,?,nt,nt,i,i,i,i,i,i
N#Cc1cc2c(nc1Cl)CCC2,i,i,i,i,?,nt,nt,nt,nt,nt,nt,nt,nt
CC(C)C(=O)NC(=S)N(Cc1ccccc1)Cc1ccccc1,i,184[activator],i,i,i,i,106,i,i,62,i,70,171[activator]
Cc1ccc(-n2c3nc(=O)[nH]c(=O)c-3cc3cc([N+](=O)[O-])ccc32)cc1,i,i,55,i,i,i,nt,nt,nt,nt,nt,nt,nt
